# Laboratory results as given in PubChem BioAssay (NCATS).
# Values joined by “and” are separate entries in the source; they are usually repeats but may differ in a detail not shown here. Equal values may be shown once. Results filed as inconclusive are left out. A structure can be active in one record and inactive in another. Active and inactive are the calls of the source. The call rests on the fitted dose curve; in most records, active means well fitted inhibition curve with a large enough effect; inconclusive means small, poorly fitted or top-dose-only effect; inactive means flat fitted curve, though single readings scatter. Where a SMILES comes first, the peptide text is derived from it. [ ]: non-standard residue; d: D form. pGlu = O=C1CC[C@@H](C(=O)O)N1; Thz = O=C(O)[C@@H]1CSCN1
# Target: Glutathione peroxidase 1 (Homo sapiens) (UniProt P07203)
# Sequence (P07203 whole entry, looked up): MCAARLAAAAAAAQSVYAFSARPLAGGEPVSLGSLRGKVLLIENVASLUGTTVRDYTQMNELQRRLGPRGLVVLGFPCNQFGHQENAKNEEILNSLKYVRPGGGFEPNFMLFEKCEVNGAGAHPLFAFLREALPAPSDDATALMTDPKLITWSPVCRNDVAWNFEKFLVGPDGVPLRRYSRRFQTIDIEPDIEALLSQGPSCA
# Assay: Primary qHTS Assay for Inhibitors of Recombinant Selenoprotein Glutathione Peroxidase 1 (GPX1) (AID 1845191)
# Conditions: recombinant GPX1, GR-coupled NADPH fluorescence, 15 min; series mostly up to 48.8 µM; activity, negative = inhibition: at the top concentration
# Outline: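 GR-coupled assay: compounds preincubated 30 min at room temperature with GPX1, then reaction started with CHP; final 10 nM GPX1, 1 mM GSH, 0.5 mM CHP, 0.5 mM NADPH, 100 nM GR, 0.01% BSA, pH 7.5 Tris buffer. NADPH fluorescence (340/450 nm) read at 0 and 15 min.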
# Further: nearly all actives have a fitted effect of over 65% in size.
# On the % scale 0 is the no-effect control and ±100 the full control effect; potency means the concentration at half of the fitted maximal effect.
Structure (SMILES),"activity, negative = inhibition",outcome,Potency
O=C(O)Cc1cccc(-c2cc(CCCCCCc3ccc(O[C@H]4O[C@H](CO)[C@@H](O)[C@H](O)[C@@H]4O)c(-c4cccc(CC(=O)O)c4)c3)ccc2O[C@H]2O[C@H](CO)[C@@H](O)[C@H](O)[C@@H]2O)c1,-5.05% [at 0.4 µM] (inactive),,
CC(=O)O[C@H]1C[C@@]2(C)[C@@H](C[C@@H](O)[C@H]3[C@@]4(C)CC[C@@H](O)[C@@H](C)[C@@H]4CC[C@@]32C)/C1=C(\CCC=C(C)C)C(=O)O,,inactive,
Cc1c(Nc2ncccc2C(=O)O)cccc1C(F)(F)F,,inactive,
CO[C@@]1(NC(=O)Cc2cccs2)C(=O)N2C(C(=O)O)=C(COC(N)=O)CS[C@@H]21,,,6.4 µM (active)
COc1cc(CNC(=O)CCCC/C=C/C(C)C)ccc1O,,,inactive
CC(C(=O)O)c1ccc2c(c1)[nH]c1ccc(Cl)cc12 (configuration not stated),,,inactive
O=C(O)[C@H](CC(=O)N1C[C@H]2CCCC[C@H]2C1)Cc1ccccc1,,,inactive
Nc1c(CC(=O)O)cccc1C(=O)c1ccc(Br)cc1,,inactive,
CC(=O)c1ccc(OCC(=O)N2CCCCC2)cc1,0.17% (inactive),,
CCNC(=O)[C@H]1O[C@@H](n2cnc3c(N)nc(NCCc4ccc(CCC(=O)O)cc4)nc32)[C@H](O)[C@@H]1O,,inactive,
Cc1onc(-c2c(F)cccc2Cl)c1C(=O)N[C@@H]1C(=O)N2[C@@H]1SC(C)(C)[C@@H]2C(=O)O,-21.6% (inactive),,
C/C(=N\O)c1ccc(OCC(=O)N2CCCCC2)cc1,-15% (inactive),,
NC(=S)c1ccc[n+]([C@@H]2O[C@@H](COP(=O)([O-])OP(=O)(O)OC[C@H]3O[C@@H](n4cnc5c(N)ncnc54)[C@H](OP(=O)(O)O)[C@@H]3O)C(O)C2O)c1 (some centres not stated),,inactive,
CCCCCCCCCCCCOCCO,-9.19% (inactive),,
CNC(=O)c1c(I)c(NC(=O)CCCCC(=O)Nc2c(I)c(C(=O)O)c(I)c(C(=O)NC)c2I)c(I)c(C(=O)O)c1I,,inactive,

# Target: Phospholipid hydroperoxide glutathione peroxidase GPX4 (Homo sapiens) (UniProt P36969)
# Sequence (P36969 whole entry, looked up): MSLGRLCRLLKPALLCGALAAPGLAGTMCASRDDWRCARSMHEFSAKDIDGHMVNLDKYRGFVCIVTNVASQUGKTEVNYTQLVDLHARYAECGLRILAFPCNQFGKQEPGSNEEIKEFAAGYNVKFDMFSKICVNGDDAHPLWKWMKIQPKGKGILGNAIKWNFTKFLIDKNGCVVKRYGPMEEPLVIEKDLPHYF
# Assay: Primary qHTS Assay for Inhibitors of Recombinant Selenoprotein Glutathione Peroxidase 4 (GPX4) (AID 1845192)
# Conditions: recombinant GPX4, GR-coupled NADPH fluorescence, 15 min; series mostly up to 50 µM; activity change, negative = inhibition: at the top concentration
# Outline: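 GR-coupled assay: recombinant GPX4 preincubated 30 min with compound at room temperature; final 200 nM GPX4, 1 mM GSH, 0.5 mM cumene hydroperoxide, 0.5 mM NADPH, 100 nM GR, 0.01% BSA, pH 7.5 Tris. NADPH fluorescence (340/450 nm) read at 0 and 15 min.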
Structure (SMILES),outcome,"activity change, negative = inhibition",Potency
C#CC1(O)CC[C@H]2[C@@H]3CCC4=CCCC[C@@H]4[C@H]3CC[C@@]21C (some centres not stated),inactive,,
O=C(O)CC1CC(c2ccccc2)=NO1 (configuration not stated),,-1.25% [at 15.3 µM] (inactive),
O=C1CC[C@@H](C(=O)N2CSC[C@H]2C(=O)O)N1 ([pGlu]-[Thz]-OH),,10.8% (inactive),
Cc1ccc2c(n1)Oc1ccc(C(C)C(=O)OCC(=O)N(C)C)cc1C2 (configuration not stated),,,inactive
CC1(C)S[C@@H]2[C@H](NC(=O)[C@H](N)c3ccc(O)cc3)C(=O)N2[C@H]1C(=O)O,,-12.5% (inactive),
O=C(Nc1cccc(C(=O)Nc2ccc(S(=O)(=O)O)c3cc(S(=O)(=O)O)cc(S(=O)(=O)O)c23)c1)Nc1cccc(C(=O)Nc2ccc(S(=O)(=O)O)c3cc(S(=O)(=O)O)cc(S(=O)(=O)O)c23)c1,,-10% (inactive),
N#C/C(=C\c1ccc(O)c(O)c1)C(=O)NCc1ccccc1,,-18.2% (inactive),
Cc1cn([C@H]2CC(N=[N+]=[N-])[C@@H](CO)O2)c(=O)[nH]c1=O (some centres not stated),,-12.2% (inactive),
COc1cc(/C=C/C(=O)N2CCN(CC(=O)N3CCCC3)CC2)cc(OC)c1OC,,0.34% (inactive),
COC(=O)C1=C(C)NC(C)=C(C(=O)OCC(C)=O)C1c1ccccc1[N+](=O)[O-] (configuration not stated),,-24.5% (inactive),
CC1(C)S[C@@H]2[C@H](NC(=O)[C@H](NC(=O)N3CCN(S(C)(=O)=O)C3=O)c3ccccc3)C(=O)N2[C@H]1C(=O)O,,-29.3% (inactive),
C[C@H](O)[C@H](O)[C@H]1CNc2nc(N)[nH]c(=O)c2N1,,,20.2 µM (active)
CN1[C@@H]2CC[C@H]1CC(OC(c1ccccc1)c1ccccc1)C2 (some centres not stated),,,inactive
CC(=O)SCC(CC(=O)c1ccc(C)cc1)C(=O)O (configuration not stated),,3.8% (inactive),
C=C[C@H]1CN2CC[C@@H]1C[C@@H]2[C@@H](O)c1ccnc2ccc(OC)cc12,inactive,,
CC1(C)[C@@H](O)CC[C@]2(C)[C@H]3C(=O)C=C4[C@@H]5C[C@@](C)(C(=O)O)CC[C@]5(C)CC[C@@]4(C)[C@]3(C)CC[C@@H]12,,,inactive and 8.91 µM (active)
O=C(O)Cc1cccc(-c2cc(CCCCCCc3ccc(O[C@H]4O[C@H](CO)[C@@H](O)[C@H](O)[C@@H]4O)c(-c4cccc(CC(=O)O)c4)c3)ccc2O[C@H]2O[C@H](CO)[C@@H](O)[C@H](O)[C@@H]2O)c1,,-19% [at 0.409 µM] (inactive),
CC(=O)O[C@H]1C[C@@]2(C)[C@@H](C[C@@H](O)[C@H]3[C@@]4(C)CC[C@@H](O)[C@@H](C)[C@@H]4CC[C@@]32C)/C1=C(\CCC=C(C)C)C(=O)O,,-3% (inactive),
Cc1cc(O)c2ccccc2c1O,,-19.7% (inactive),

Structure (SMILES),outcome,"activity change, negative = inhibition",Potency
Cc1c(Nc2ncccc2C(=O)O)cccc1C(F)(F)F,inactive,,
CO[C@@]1(NC(=O)Cc2cccs2)C(=O)N2C(C(=O)O)=C(COC(N)=O)CS[C@@H]21,inactive,,
CN1[C@@H]2CC[C@H]1CC(OC(=O)C(CO)c1ccccc1)C2 (some centres not stated),,-1.17% (inactive),
COc1cc(NC(C)CCCN)c2ncccc2c1 (configuration not stated),,-1.91% (inactive),
OCC1O[C@H]([S-])[C@H](O)[C@@H](O)[C@@H]1O.[Au+] (some centres not stated),,4.98% (inactive),
Nc1ccc(O)c(C(=O)O)c1,,-15.2% (inactive),
COc1cc(CNC(=O)CCCC/C=C/C(C)C)ccc1O,,,inactive
CC(C(=O)O)c1ccc2c(c1)[nH]c1ccc(Cl)cc12 (configuration not stated),,,inactive
O=C(O)[C@H](CC(=O)N1C[C@H]2CCCC[C@H]2C1)Cc1ccccc1,,,inactive
Nc1c(CC(=O)O)cccc1C(=O)c1ccc(Br)cc1,inactive,,
CC(=O)c1ccc(OCC(=O)N2CCCCC2)cc1,inactive,,
CCNC(=O)[C@H]1O[C@@H](n2cnc3c(N)nc(NCCc4ccc(CCC(=O)O)cc4)nc32)[C@H](O)[C@@H]1O,inactive,,
Cc1onc(-c2c(F)cccc2Cl)c1C(=O)N[C@@H]1C(=O)N2[C@@H]1SC(C)(C)[C@@H]2C(=O)O,,-13.5% (inactive),
C/C(=N\O)c1ccc(OCC(=O)N2CCCCC2)cc1,,-6.34% (inactive),
NC(=S)c1ccc[n+]([C@@H]2O[C@@H](COP(=O)([O-])OP(=O)(O)OC[C@H]3O[C@@H](n4cnc5c(N)ncnc54)[C@H](OP(=O)(O)O)[C@@H]3O)C(O)C2O)c1 (some centres not stated),,2.27% (inactive),
CCCCCCCCCCCCOCCO,,-13.8% (inactive),
CNC(=O)c1c(I)c(NC(=O)CCCCC(=O)Nc2c(I)c(C(=O)O)c(I)c(C(=O)NC)c2I)c(I)c(C(=O)O)c1I,inactive,,
CC1(C)[C@@H](O[C@H]2O[C@H](C(=O)O)[C@@H](O)[C@H](O)[C@H]2O[C@@H]2O[C@H](C(=O)O)[C@@H](O)[C@H](O)[C@H]2O)CC[C@]2(C)[C@H]3C(=O)C=C4[C@@H]5C[C@@](C)(C(=O)O)CC[C@]5(C)CC[C@@]4(C)[C@]3(C)CC[C@@H]12,,-1.41% [at 27.8 µM] (inactive),
